# From PubChem BioAssay (NCI)
# The panel holds about 83,000 compounds, 20% with a hit somewhere; the sample as a whole holds those more often.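 Assay: single dose, 48 h. Readout: percent growth (0 = no net growth; negative = cell death). Active: <10.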 A number with no mark means an inactive call. Activity calls are given as the source filed them.
# How the values were obtained:
# Assay in all cases: NCI-60 one-dose screen, 48 h (100 = growth as untreated, 0 = no growth, -100 = all killed)
# Conditions in all cases: 10 µM unless noted
# HCT-15 colon = system: HCT-15 colon
# HT29 colon = system: HT29 colon
# SNB-75 CNS = system: SNB-75 CNS
# SNB-19 CNS = system: SNB-19 CNS
# U251 CNS = system: U251 CNS
# PC-3 prostate = system: PC-3 prostate
# SK-MEL-5 melanoma = system: SK-MEL-5 melanoma
# UACC-62 melanoma = system: UACC-62 melanoma
# LOX IMVI melanoma = system: LOX IMVI melanoma
# SK-MEL-28 melanoma = system: SK-MEL-28 melanoma
Compound,growth (HCT-15 colon),growth (HT29 colon),growth (SNB-75 CNS),growth (SNB-19 CNS),growth (U251 CNS),growth (PC-3 prostate),growth (SK-MEL-5 melanoma),growth (UACC-62 melanoma),growth (LOX IMVI melanoma),growth (SK-MEL-28 melanoma)
O=c1nc(-c2ccccc2)c2cc(-c3ccc(N4CCCC4)nc3)ccc2[nH]1,44%,30.7%,66.1%,66.4%,67.5%,65.7%,40.4%,57.2%,57.2%,82.3%
COC(=O)/C=C/c1cc(OC(C)=O)c2c(c1)C(C(=O)OC)C(c1ccc(OC(C)=O)c(OC(C)=O)c1)O2 (stereo not given),7.82% (active),11%,46.3%,23.1%,7.2% (active),12%,-19% (active),32.6%,14.1%,50.5%
O=C1C(=O)c2c(nc3ccc(C(F)(F)F)cn23)-c2ccccc21,-67.4% (active),-9.93% (active),-97% (active),-84.4% (active),-96% (active),-85% (active),-99.2% (active),-82.4% (active),-65.4% (active),-84.3% (active)
CNc1cccc2c1C(=O)c1cccc(N)c1C2=O,58.6%,71.2%,71.5%,84.2%,29.6%,40.7%,88%,77.3%,79.1%,96.3%
O=C(O)c1ccc(-n2cc(/C=N/Nc3ccc(Cl)cc3Cl)c(-c3ccccc3)n2)cc1,72%,94.9%,88.4%,101%,90.5%,80.7%,87.1%,96.2%,91.9%,103%
N#Cc1ccc(C2C3=C(CCCC3=O)OC3=C2C(=O)c2ccccc2C3=O)cc1 (stereo not given),74.5%,97.1%,62.6%,105%,70%,72.6%,61.1%,35.1%,9.4% (active),112%
O=C(CN1N=C(c2ccc(F)cc2)CCC1=O)Nc1nccs1,99.3%,87%,92.2%,91.4%,101%,88.3%,98.4%,92.5%,98.9%,109%
CCN(CC)CC#CCOC(=O)[C@]1(C)CCC[C@]2(C)[C@H]3C[C@H]4C(C(C)C)=C[C@]3(CC[C@H]21)[C@@H]1C(=O)CCC(=O)[C@@H]14,42.7%,5.05% (active),55.4%,70.4%,38.3%,25%,58.8%,70.5%,38.7%,66.2%
Cc1cc(O)cc(O)c1N=NC1=NCCS1,102%,95.7%,81.7%,107%,105%,107%,111%,99.5%,97.2%,98.5%
C=C1C(=O)O[C@H]2[C@H]1CC/C(C=Nc1c(N)cc(C(F)(F)F)cc1Br)=C\CC[C@@]1(C)O[C@@H]21,-55.1% (active),-36.4% (active),76.1%,33.7%,25.7%,6.24% (active),33.7%,4.73% (active),-74.4% (active),-12.3% (active)
CCOC(=O)NC(Cc1ccccc1)c1ccccc1 (stereo not given),106%,97.5%,100%,104%,99.9%,94.7%,104%,97.5%,94.9%,115%
COc1ccc(Nc2nc(SCC(C)C)nc(-c3ccc(F)cc3)c2C#N)cc1,46%,24.3%,70.6%,50.3%,56.7%,49.2%,53.6%,40.6%,57.8%,72.2%
CCCCC1=c2c([nH]c3ccc(OC)cc23)=NC2C=CC=NC12 (stereo not given),84.2%,77.8%,92.9%,104%,103%,86.1%,84.3%,94.5%,91.4%,112%
O=C(Nc1nccs1)c1noc2ccccc12,92.8%,99.5%,87.9%,93.5%,98.5%,80%,91.5%,88%,95.8%,103%
O=C(O)CCNC1CCCCC1,99.4%,106%,90.3%,91.2%,94.2%,94.8%,108%,100%,94.1%,100%
CCOC(=O)/C=C1\SC(=Nc2ccc(C#N)cc2)N(CCN2C(=O)/C(=C/C(=O)OCC)SC2=Nc2ccc(C#N)cc2)C1=O,2.58% (active),15.7%,53.6%,28.2%,-7.96% (active),39.6%,58.8%,33.6%,0.0355% (active),97%
